Screens: PubChem, National Center for Advancing Translational Sciences (NCATS)
Pf growth 96h = inhibits malaria parasite growth, 96 h; P. falciparum luciferase reporter growth, 96 h; Potency, µM (titrated, usually from 28.7 µM), hits mostly inhibitors; actives 6.9% (n = 320,000); AID 504834
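Parasite growth measured via integrated firefly luciferase reporter in P. falciparum. Infected erythrocytes at 2% hematocrit, 0.05% parasitemia final were treated 96 hours at 37 C under 5% CO2, and luminescence was read.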
NS1 inh = inhibitors of influenza NS1 protein function; AID 2326; actives 0.4% (n = 270,000); Potency, µM (top dose mostly 46.1 µM); calls by dose curve; also: actives are rising curves; nearly all actives have a fitted effect of over 50% in size
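A cell-based growth assay was used: compounds that relieve NS1-induced slow growth of budding yeast raise OD600. Assay medium was yeast nitrogen base with ammonium sulphate and -URA supplement, pH 6.0, with 2% galactose.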
Shiga inhibitor = blocks Shiga toxin action in Vero cells; Vero cells, Shiga toxin protein synthesis inhibition reporter; inhibition, % at 38.7 µM; actives 9.2% (n = 290,000); AID 2315; in the data active = inhibition mostly above about 28%, no sharp cut-off; inactive = mostly below about 43%
Sm TGR inh = inhibitors of Schistosoma mansoni thioredoxin glutathione reductase; AID 485364; Potency, µM (doses to about 114 µM), actives largely listed as inhibitors; actives 3% (n = 360,000); Q962Y6; purified TGR, DTNB reduction, TNB absorbance 405 nm; also: nearly all actives have a fitted effect of over 60% in size
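Kinetic colorimetric format: TGR-catalysed, NADPH-driven DTNB reduction monitored via TNB absorbance. Enzyme dispensed at 20 nM; compound exposure 15 min at room temperature before reaction start.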
Pf growth 48h = inhibits P. falciparum growth in the first generation, 48 h; AID 504832; P. falciparum luciferase growth in erythrocytes, 48 h; Potency, µM (series often up to 28.7 µM), hits mostly inhibitors; actives 5.9% (n = 310,000)
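Cell-based growth assay: transgenic P. falciparum expressing firefly luciferase, cultured in red cells within RPMI 1640 containing 0.5% w/v Albumax, 24 mM bicarbonate and gentamycin. A drop in luciferase activity indicates inhibition.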
CHX counter = counter-screen for Shiga toxin inhibitors: cycloheximide protein synthesis inhibition | actives 12% (n = 300,000) | max response, % | cell reporter, cycloheximide protein synthesis inhibition counterscreen; in the data active = max response mostly above about 13%, no sharp cut-off; inactive = mostly below about 14%; also: read at 38.3 µM for the half of the compounds with a filed dose
A number is an active result; . = inactive; ? = inconclusive; / = not tested or not shown; [ ] = remark or other dose. Only some compounds are listed: those with a hit (about 21% of all), similar ones and a draw of the others. Unless noted, calls follow the shape of the dose curve; as a rule, active = well fitted curve in the direction sought with a large enough effect; inconclusive = small, poorly fitted or top-dose-only effect, or another doubt; inactive = no such curve, though single readings can be large; an effect the other way counts as inactive or inconclusive.

SMILES	Pf growth 96h	NS1 inh	Shiga inhibitor	Sm TGR inh	Pf growth 48h	CHX counter
CCCCN(CCCC)CP(=O)(c1ccccc1)c1ccccc1	.	.	.	.	/	.
O=C1CCCN1CCCNC(=S)Nc1ccccc1Cl	.	/	.	?	.	.
CCCS(=O)(=O)N1CCC(C(=O)N2CCCC2)CC1	12µM	.	.	.	.	.
Cc1cccn2c(=O)c3cc(C(=O)NCc4ccco4)c(=N)n(CCc4ccccc4)c3nc12	0.59µM	.	46	?	0.59µM	17
CCOC(=O)c1ccccc1NC(=O)c1cn(-c2ccc(OC)cc2)c(=O)c2ccccc12	2.9µM	.	.	.	?	.
CS/C(N)=N/C(=S)Nc1cccc(Cl)c1	.	.	94.5	.	.	36.1
CC(=O)c1sc(NC(=O)c2ccc(C(C)(C)C)cc2)nc1C	.	.	158	.	.	67
Cc1cccc(N(Cc2ccccc2)C(=O)c2cccc(S(=O)(=O)N3CC(C)OC(C)C3)c2)c1 (configuration not stated)	?	/	/	.	13µM	/
COc1ccc(C(=O)NCC(c2ccc(N(C)C)cc2)N2CCc3ccccc32)cc1 (configuration not stated)	/	/	/	.	/	/
CNS(=O)(=O)c1ccc(NC(=O)c2cc(-c3ccncc3)nc3ccc(Cl)cc23)cc1	.	.	.	.	13µM	.
Cc1nn(-c2cc(N3CCOCC3)ccc2[N+](=O)[O-])c(=O)c2ccccc12	.	.	.	.	/	.
O=C(CCCSc1nc2ccccc2s1)NC1=NCCS1	.	.	.	.	.	17.8
CC1C/C(=N\Nc2ccc(S(N)(=O)=O)cc2[N+](=O)[O-])CC(C)(C)C1 (configuration not stated)	?	.	.	.	.	.
COc1ccc2c(CNC3CCCC3)c(C(=O)O)n(Cc3ccccc3C)c2c1	/	/	/	.	/	/
COc1ccc(NC(=O)CN2CCN(CC(=O)Nc3ccccc3OC)CC2)c(OC)c1	.	.	.	.	.	.
CN(C(=S)Nc1ccc(Oc2ccccc2)cc1)c1ccc(O)cc1	.	.	.	40µM	.	.
CCOC(=O)c1sc2nccc(OC)c2c1N=CNOC	.	/	.	.	.	.
COCCCNC(=O)Nc1ccc(Br)cc1Cl	?	.	49.1	.	.	37.2
COc1ccc(C2c3ccc4ccccc4c3Oc3ncn(Cc4ccco4)c(=N)c32)cc1OC (configuration not stated)	?	?	.	.	13µM	.
CCc1ccccc1NC(=O)C1CC(c2ccc(F)cc2)=NO1 (configuration not stated)	.	.	.	.	.	.
COc1ccc2cc(Br)ccc2c1CC(=O)NC1CC(C)(C)NC(C)(C)C1	8.3µM	.	.	.	/	.
Cc1cc(C(=O)CSc2nc3ccccc3[nH]2)c(C)n1CC1CCCO1 (configuration not stated)	.	.	.	.	.	.
CCOC(=O)c1sc2ccccc2c1S(=O)(=O)N1CCN(c2cccc(C)c2C)CC1	/	/	/	.	/	/
COc1ccc(Br)cc1CNC(=O)CCSCc1ccc(Cl)cc1	/	/	/	.	/	/
COc1ccc(Cl)cc1NC(=O)CN(C)C(=O)c1sccc1-c1ccccc1	.	/	/	.	.	/
SMILES	Pf growth 96h	NS1 inh	Shiga inhibitor	Sm TGR inh	Pf growth 48h	CHX counter
O=C1CNC(=S)N1c1nc(-c2ccccc2)cs1	.	.	39	.	.	23
Cc1ccc(S(=O)(=O)N(CC(=O)NCc2ccco2)C2CCCCC2)cc1	?	.	.	45µM	?	.
COC(=O)Cn1nnc(N2CCOCC2)n1	.	.	.	.	.	40.0
Clc1ccccc1-c1nc2ccccc2[nH]1	.	.	81	.	.	53
COc1ccc(NC(=O)c2ccccc2O)c(OC)c1	?	.	88	.	/	51
COC(=O)C1=C(C)NC2=C(C(=O)CCC2)C1c1cccs1 (configuration not stated)	/	?	.	.	.	.
CCCNC(=O)Cn1c(=O)c2cccn2c2cccnc21	/	/	/	.	/	/
COc1cccc(NC(=O)CCC2CCN(C(=O)c3cccc(NC(C)=O)c3)CC2)c1	.	.	.	.	.	.
CC(CN1CCCC1)OC(=O)c1ccc(Cl)cc1 (configuration not stated)	.	.	.	.	.	.
CC12CCC(C(=Nc3ccc(N=C4C(=O)C5(C)CCC4C5(C)C)cc3)C1=O)C2(C)C	.	.	.	.	.	.
O=C(C1=C(O)C(=O)N(CCN2CCOCC2)C1c1ccco1)c1cc2ccccc2o1 (configuration not stated)	.	.	.	22µM	.	.
O=C(NC1CCCCC1)c1cc2ccccc2cc1O	1.85µM	.	33.9	.	5.22µM	23.9
NC(=O)CNC(=O)[C@@H]1CC2(CC(c3ccccc3)=NO2)CN1C(=O)c1ccc(Br)cc1 (some centres not stated)	.	.	.	.	.	.
CCOC(=O)c1c(O)c(O)c(C(=O)OCC)n1-c1ccccc1	.	.	.	40µM	.	.
CC(C)CNC(=O)c1cccc2c1-c1ccccc1C2=O	?	.	.	.	.	.
Cc1ccc(Cn2nc(C)c(C(=O)N3CCN(S(=O)(=O)/C=C/c4ccccc4)CC3)c2C)cc1	3.3µM	/	/	.	6.6µM	/
N#Cc1c(NC(=O)C2CC2)sc2c1CCCCC2	.	.	37	.	.	31
COc1ccccc1C(=O)N=C1SC2CS(=O)(=O)CC2N1c1ccccc1 (configuration not stated)	?	.	.	.	.	9.8
CC(C)(C)C(=O)CSc1ncnc2sc3c(c12)CCC3	.	.	67.4	.	.	43.9
COc1ccc(-n2c(O)c(C=NCc3ccc4c(c3)OCO4)c(=O)[nH]c2=O)cc1	.	.	.	14.1µM	.	.
COc1ccc(OC)c(N/C=C/C(=O)c2ccc(OC)c(OC)c2)c1	?	.	.	.	?	15
O=C(COc1cccc2c1CCN(Cc1ccc(Br)cc1)C2=O)N1CCOCC1	?	/	.	?	?	.
O=C(O)CCCCCN1C(=O)/C(=C\c2ccc(-c3ccc(Cl)cc3)o2)SC1=S	.	.	.	?	.	.
CCc1ccc(OCC(=O)NC(NC(=S)Nc2ccc(Cl)cc2)C(Cl)(Cl)Cl)cc1 (configuration not stated)	13µM	.	.	.	?	.
COc1cc(NC(=O)CN2C(=O)CCc3cc(Br)ccc32)cc(OC)c1OC	/	/	/	.	/	/
CCN(CC)c1cc(C)c2cc(NC(=O)/C=C/c3ccccc3OC(C)C)ccc2n1	/	/	/	.	/	/
Cc1ccccc1-c1cn(-c2ccccc2)c(=S)[nH]1	?	.	.	.	?	.
CC(=O)c1ccc(N2CCN(S(=O)(=O)c3ccc4c(c3)NC(=O)CC(=O)N4)CC2)cc1	?	.	54.6	.	.	23.7
